In PubChem BioAssay (NCATS):
Results filed as inconclusive are left out. A number with no mark means an inactive call. Calls come from the whole dose curve. Non-standard residues stand in square brackets, D forms with d. Residues, ends and D or L forms follow the SMILES beside them. ξ: configuration not given here. ξL = CC(C)CC(N)C(=O)O

assay: qHTS for inhibitors of Rabies Virus screened against the NCATS CANVASS Library (AID 1347402); conditions: Rabies virus infection cell assay; series mostly up to 45.9 µM; activity change, negative = inhibition: at the top concentration; note: 0% is about no effect

SMILES	activity change, negative = inhibition
CC[C@@H](C)[C@H]1NC(=O)C(CC(C)C)NC(=O)[C@@H](CC(C)C)NC(=O)[C@H](Cc2c[nH]c3ccccc23)NC(=O)CNC(=O)[C@@H](CC(N)=O)NC1=O (stereo partly drawn) (cyclo(GW[dL][ξL][dI][dN]))	-11.9%
O=Cc1ccc2n1C[C@]1(C[C@H](O)[C@@H](CO)O1)OC2	-10.2%
Oc1ccc(C2c3c(O)cc(O)cc3[C@@H]3C(c4ccc(O)cc4)c4c(O)cc(O)cc4[C@H]23)cc1 (some centres undefined)	-26.7%
CC1(C)CC[C@]2(CO)CC[C@]3(C)C(=CCC4[C@@]5(C)CC[C@H](O)C(C)(C)C5CC[C@]43C)C2C1 (some centres undefined)	0.666%
